p53null 39C kill: selectivity test: cytotoxicity in p53 null cells, nonpermissive temperature. H1299 p53-null (neo) cells, 39C, ATPlite viability, 24 h. Potency, µM (series often up to 46.1 µM), for inactives: at the highest dose activity, negative = cell killing, actives largely listed as cytotoxic. hit rate 0.97% among 55,000. AID 904;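 also: potency is read from the fitted curve at half-maximal effect; 0% = DMSO only and -100% = full killing by 100 µM tamoxifen; nearly all actives have a fitted effect of over 50% in size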
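Temperature-shift cytotoxicity format: compound titrations on p53-null or A138V-expressing H1299 cells held 24 hr at 39C, cell ATP then measured, AC50 from Hill model.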
p53null 32C tox: p53 null cell cytotoxicity, permissive temperature | Potency, µM (titrated, usually from 46.1 µM), without a hit: at the top dose activity change, negative = cytotoxicity, usual class: cytotoxic | hit rate 0.62% among 55,000 | H1299-neo p53 null cells, ATP luminescence, 24 h, 32C;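 also: potency is read from the fitted curve at half-maximal effect; 0% = DMSO only and -100% = full killing by 100 µM tamoxifen; nearly all actives have a fitted effect of over 55% in size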
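We seeded p53-null H1299-neo cells, incubated them overnight at 37C, and added compounds across a range up to 46 uM. After 24 hours at 32C, ATP reagent was applied for 20 min at room temperature and luminescence recorded.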
GPR32 ag: activates human resolvin D1 receptor GPR32 | O75388 | CHO-K1 GPR32 beta-arrestin PathHunter luminescence, 90 min; zero percent set by DMSO-only wells | activation, % at 76.9 µM | hit rate 2.5% among 48,000;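 active = activation of at least 60% and not above a set upper limit, about 1 call in 100 departs from these limits; inconclusive = activation of 40% to 60%, or above that upper limit; inactive = activation under 40%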; also: 0% is about no effect
Target sequence (O75388 whole entry, looked up): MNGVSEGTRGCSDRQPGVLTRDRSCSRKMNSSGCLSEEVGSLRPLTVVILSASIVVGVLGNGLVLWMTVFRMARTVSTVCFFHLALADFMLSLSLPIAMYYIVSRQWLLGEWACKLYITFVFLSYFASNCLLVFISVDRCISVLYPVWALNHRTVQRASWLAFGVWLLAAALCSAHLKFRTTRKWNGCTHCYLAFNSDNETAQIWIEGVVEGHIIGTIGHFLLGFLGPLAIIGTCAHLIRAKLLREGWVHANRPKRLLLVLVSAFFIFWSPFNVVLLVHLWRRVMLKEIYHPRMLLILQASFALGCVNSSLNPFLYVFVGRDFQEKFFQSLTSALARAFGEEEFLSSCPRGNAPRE
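Luminescent readout of beta-Gal complementation quantifies ligand-induced beta-arrestin association with GPR32 in CHO-K1 cells; 90 min compound incubation at 37 °C, detection 1 h at room temperature.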
GALC G270D up: raises human GALC G270D mutant activity in cells; Potency, µM (series often up to 57.5 µM), hits mostly activators; hit rate 0.1% among 45,000; 145M-Twi-hGALC-G270D cells (Twitcher mouse brain line with human GALC G270D), HMU-beta-Gal fluorescence, 48 h; also: potency is read from the fitted curve at half-maximal effect; 0% is about no effect; nearly all actives have a fitted effect of over 65% in size
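Mutant human GALC (G270D), stably expressed in a Twitcher mouse brain cell line lacking endogenous GALC, is measured in live-treated cells via 6-hexadecanoylamino-4-methylumbelliferyl-β-galactoside hydrolysis (0.1 mM final, pH 5.2) with fluorescent detection.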
FH mod: Identification of activators of human fumarate hydratase by quantitative high-throughput screening; Fumarate hydratase, mitochondrial (Homo sapiens), P07954; FH coupled MDH/diaphorase resazurin fluorescence, 15 min; Potency, µM (series often up to 79.9 µM), inactives show at the top dose activity change, negative = inhibition, hits mostly inhibitors; hit rate 0.22% among 54,000; also: potency is read from the fitted curve at half-maximal effect; % is scaled to controls: 0 for no effect and ±100 for the full control effect; the screen sought activators but most active calls are inhibition curves; nearly all actives have a fitted effect of over 45% in size
NTMT1 inh: blocks human N-terminal methyltransferase 1 activity | NTMT1 MTase-Glo SAH luminescence, purified enzyme | Q9BV86 | Potency, µM (series often up to 114 µM), inactives show at the top dose activity change, negative = inhibition, most hits filed as inhibitors | hit rate 2.5% among 59,000;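 also: potency is read from the fitted curve at half-maximal effect; plate controls were DMSO vehicle for no effect and no enzyme for full effect; nearly all actives have a fitted effect of over 65% in size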
Target sequence (Q9BV86 whole entry, looked up): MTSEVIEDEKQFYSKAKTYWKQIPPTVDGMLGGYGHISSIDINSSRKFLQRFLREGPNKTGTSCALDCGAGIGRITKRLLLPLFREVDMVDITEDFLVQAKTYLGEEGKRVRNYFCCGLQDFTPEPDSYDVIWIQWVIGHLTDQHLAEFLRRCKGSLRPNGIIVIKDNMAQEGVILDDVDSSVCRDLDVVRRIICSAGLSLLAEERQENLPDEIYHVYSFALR
* marks the source's active call; other numbers are inactive results; i = inactive; ? = inconclusive; nt = no result shown; ! = a repeat was not active; [ ] = remark or other dose. This is a sample that favours compounds with a hit; in the whole collection about 3.9% have one here. Unless noted, calls follow the shape of the dose curve; as a rule, active = well fitted curve in the direction sought with a large enough effect; inconclusive = small, poorly fitted or top-dose-only effect, or another doubt; inactive = no such curve, though single readings can be large; an effect the other way counts as inactive or inconclusive.

SMILES	p53null 39C kill	p53null 32C tox	GPR32 ag	GALC G270D up	FH mod	NTMT1 inh
CN[C@H]1CCN(C(=O)c2ccc(Nc3ncc(F)c(-c4cnc(C)n4C(C)C)n3)cc2)C1	nt	nt	nt	nt	-9%	-22%
Cc1c(CN2CCC(Nc3ncnc4sc(CC(F)(F)F)cc34)CC2)ccc2c1cc(C#N)n2Cc1cn[nH]c1	nt	nt	nt	nt	nt	4%
COc1ccc(-n2cnc3cc(N)ccc32)cc1	-3%	-10%	nt	nt	nt	nt
CCCCN(CCCC)CC(O)Cn1cc(/C=C/C(=O)c2ccccc2)c2ccccc21 (stereo not drawn)	?	?	88*	?	-8%	7%
Cc1ccc(OC(=O)c2cc(-c3ccc4c(c3)OCCO4)on2)c(C)c1	32µM*	20µM*	-20	i	-13%	-1%
Cc1cccc(-n2ncc3c(Nc4ccc(Oc5ccc(Cl)cc5)cc4)ncnc32)c1	61%	43%	48	i	-21%	-5%
Cc1oc2ncnc(N3CCOCC3)c2c1C(=O)Nc1ccc(Br)cc1F	10%	-1%	16	i	-9%	89µM*
Cc1ccc2nc(N3CCN(c4cccc(C(F)(F)F)c4)CC3)c3nnnn3c2c1	0%	-11%	1	nt	nt	nt
Cc1ccc(CNC(=O)c2c[nH]n3c(=O)c(Cc4ccc(Cl)cc4)c(C)nc23)cc1	?	?	5	i	?	?
COc1ccc(-c2nc3ccc(NS(=O)(=O)c4ccc(Cl)cc4)cc3o2)cc1	?	-16%	79*	i	?	?
O=C(Cc1ccc(Cl)cc1)Nc1ccc2nn(-c3ccccc3)nc2c1	-3%	-3%	85*	i	-3%	3%
COc1ccc(-c2csc(=Nc3ccccc3)n2CCO)cc1F	-4%	4%	96*	i	-10%	-5%
COc1cc(C2c3c(-c4cc(C)ccc4O)n[nH]c3C(=O)N2Cc2ccco2)cc(OC)c1OC (stereo not drawn)	5%	26%	-17	i	22µM*	7%
CC(=O)Nc1ccc(NC(=O)C2Cc3ccccc3N2C(=O)c2ccccc2)cc1 (stereo not drawn)	-13%	-7%	100*	i	4%	-4%
Cc1ccc(NC(=O)c2sc3ccccc3c2Cl)cc1	?	?	18	i	10%	6%
CCCNC(=O)CCc1c(C)nc2nc(-c3cc(OC)cc(OC)c3)nn2c1C	-1%	-2%	4	i	-23%	-14%
CC(C)C(C)(C)C(C)(C)C(C)(C)S	nt	nt	-34	i	1%	32µM*
CCOc1ccc(C(=O)c2cn(CC(=O)Nc3cc(OC)cc(OC)c3)c3ccc(F)cc3c2=O)cc1	-8%	15%	-1	i	-7%	79µM*
CCOc1ccc(C(=O)/C=C/c2cn(CC(O)CN3CCc4ccccc43)c3ccccc23)cc1 (stereo not drawn)	-7%	6%	-15	?	-10%	10%
O=C(O)c1ccc(O)c2ncc(N3CCCCC3)cc12	nt	nt	nt	nt	nt	10%
OC(CNCCc1c[nH]c2ccccc12)Cn1c2ccccc2c2ccccc21 (stereo not drawn)	nt	nt	nt	nt	-12%	?
CN(c1ccc(NC(=O)Nc2ccccc2)cc1)S(=O)(=O)c1cnn(-c2ccc(F)cc2)c1	nt	nt	nt	nt	-2%	4%[57.5 µM]
Cc1cc(N)c2cc(NC(=O)Nc3ccc4nc(C)cc(N)c4c3)ccc2n1	nt	nt	?	i	23%[53.3 µM]	20µM*
COc1ccc(/C=C/c2nc(C#N)c(N3CCCCC3)o2)cc1OC	-11%	-1%	4	28µM*	-31%	?
CCN(CC)c1nc(-c2ccc(C(C)(C)C)cc2)nc2ccccc12	?	?	3	i	-1%	3%
SMILES	p53null 39C kill	p53null 32C tox	GPR32 ag	GALC G270D up	FH mod	NTMT1 inh
C=C1[C@H](OC(C)=O)[C@H]2[C@@H](OC(C)=O)[C@](C)(OC(C)=O)C[C@]2(OC(C)=O)C(=O)[C@H](C)/C=C/C(C)(C)C(=O)[C@H](OC(=O)C(C)C)[C@H]1OC(C)=O	nt	nt	nt	nt	0%[20.6 µM]	6%[12.6 µM]
CCCCOc1ccccc1C(=O)Nc1onc2c1CCCC2	28%	5%	-12	i	-35%	-29%
COc1cc(OC)c(NS(=O)(=O)c2c(C)nc3sc(C)cn3c2=O)cc1Cl	20µM*	-6%	15	i	-5%	-2%
O=C1NC(=NCc2cccs2)S/C1=C/c1ccc2ncccc2c1	nt	nt	nt	nt	-7%	-29%
CNC1CCC(N(Cc2cccc(-c3ccncc3)c2)C(=O)c2sc3c(F)ccc(F)c3c2Cl)CC1 (stereo not drawn)	nt	nt	nt	nt	-4%	71µM*!
Cc1cccc(CCNC(=O)c2cc3ccccn3n2)c1	-13%	-16%	101*	nt	nt	nt
Cc1ccc(Cl)cc1NC(=O)c1cnc(N2CCCCC2)c2ccccc12	22%	-2%	-12	i	-19%	89µM*
CCOC(=O)c1ccc(NC(=O)COc2cccc3c(=O)n(C)ccc23)cc1	16%	-7%	69*	i	-12%	-15%
COc1cc(C2c3c(-c4c(C)cc(C)cc4O)n[nH]c3C(=O)N2Cc2ccco2)cc(OC)c1OC (stereo not drawn)	-13%	0%	65*	i	-8%	14%
COc1cccc(CNc2ccc(S(=O)(=O)Nc3nccs3)cc2)c1	nt	nt	nt	nt	nt	-11%
COc1cccc(NC(=O)CSc2nccn2Cc2ccc3c(c2)OCO3)c1	-10%	-6%	75*	i	-8%	-4%
CCS(=O)(=O)c1cccc(-c2cc(C(=O)NC3CCN(C)CC3)c(C)c3[nH]c4ncc(C)cc4c23)c1	nt	nt	nt	nt	-20%	28µM*!
CCOc1ccc(C2CC(=O)n3nc(-c4ccc(C)cc4)nc3S2)cc1OC (stereo not drawn)	4%	-12%	74*	i	-6%	8%
CCOc1ccc(NC(=O)CC2Nc3cccc4cccc(c34)NC2=O)cc1 (stereo not drawn)	-15%	11%	83*	i	-17%	-18%
CCO[C@H](Cc1ccc(OCCc2ccc(OS(C)(=O)=O)cc2)cc1)C(=O)O	nt	nt	76*	i	-8%[53.3 µM]	-16%[57.5 µM]
Cc1ccccc1C(=O)Nc1ccc2nc(Nc3cccc(C(F)(F)F)c3)cc(C)c2c1	-21%	15%	25	i	-28%	-11%
CCCc1cc(C(=O)N[C@H](Cc2ccc(-c3cccc(OC(F)(F)F)c3)nc2)C(=O)N[C@@H]2CCNC2)sc1C	nt	nt	nt	nt	nt	56µM*
Cn1cc[nH]c1=S	nt	nt	65*	i	-2%[53.3 µM]	?
O=C(Nc1cccc(-c2nc3ncccc3o2)c1)c1ccc(-c2cccc(Cl)c2Cl)o1	10µM*	13µM*	48	nt	nt	nt

Assay outcomes from PubChem.
